# System: Sonic hedgehog protein (Shh)
# Test: Sonic hedgehog microarray binding compounds – biochemical, small-molecule microarray, 635/667 nm fluorescence, primary screen (AID 1151);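 also: Shh protein binding to compounds spotted on small-molecule microarray slides; score combines spot fluorescence intensity with signal-to-noise across triplicate slides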
# Details: 635 nm fluorescence, higher = more signal
row,Compound,composite z-score
1,COC(=O)C(CC#Cc1ccc2c(c1)[C@]1(C(=O)N2)[C@H](c2ccc(OCCO)cc2)N2[C@H](c3ccccc3)[C@H](c3ccccc3)OC(=O)[C@H]2[C@@H]1C(N)=O)C(=O)OC,-0.315
2,COC(=O)C(CC#Cc1ccc2c(c1)[C@]1(C(=O)N2)[C@H](c2ccccc2OCCO)N2[C@H](c3ccccc3)[C@H](c3ccccc3)OC(=O)[C@H]2[C@@H]1C(=O)N1CCN(c2ncccn2)CC1)C(=O)OC,1.11
3,COC(=O)Cn1c(C(=O)N(C)C)cc2c1C[C@H]1CN(C(=O)c3ccccc3)[C@@](Cc3ccccc3)(C(=O)OC)[C@@H]21,-0.535
4,COC(=O)[C@@]1(Cc2ccc(OC)cc2)[C@@H]2[C@@H](CC(=O)[C@H]2CC(=O)C(=O)N(C)C)CN1C(=O)c1ccccc1,0.326
5,COC(=O)[C@@]1(Cc2ccccc2)[C@H]2c3cc(C(=O)N(C)C)n(Cc4nc5ccccc5[nH]4)c3C[C@H]2CN1C(=O)c1ccccc1,-0.441
6,COCCOC(=O)N1C(=O)[C@@]2(c3cc(C#CCCO)ccc31)[C@H](C(=O)N1CCN(c3ncccn3)CC1)[C@H]1C(=O)O[C@H](c3ccccc3)[C@H](c3ccccc3)N1[C@@H]2c1ccc(OCCO)cc1,1.99
7,C=C(CCCC)/C(=C/C[C@@H](OC(C)=O)c1cccc(OCCO)c1)c1cc(C(=O)OC)ccc1OC,1.48
8,C=CCOC(=O)[C@H]1[C@@H]2C(=O)O[C@@H](c3ccccc3)[C@@H](c3ccccc3)N2[C@@H](c2ccc(OCCOC(=O)[C@H]3C[C@H]4C(=O)NCC(=O)N4[C@H]3c3cccc(OCCO)c3)cc2)[C@]12C(=O)Nc1ccc(I)cc12,1.94
9,CCOC(=O)C=C1C[C@@H](c2cccc([N+](=O)[O-])c2)O[C@@H](c2cccc([N+](=O)[O-])c2)O1,0.147
10,COc1ccc(C#Cc2ccc3c(c2)[C@]2(C(=O)N3)[C@H](c3ccccc3OCCO)N3[C@H](c4ccccc4)[C@H](c4ccccc4)OC(=O)[C@H]3[C@@H]2C(=O)NC[C@H](O)c2ccccc2)cc1,1.72
11,C=CC[C@H](O)c1ccc(O)c2ccccc12,1.96
12,Cc1ccc(S[C@]2(C(=O)NCCN3CCOCC3)CC(=O)N(C(C)C)[C@@H]2c2ccc(CO)cc2I)cc1,-0.0348
13,CN(C)C(=O)[C@]1(CCS(=O)(=O)c2ccccc2)N=C(c2ccc(OCCCO)cc2)O[C@@H]1c1ccccc1CN=[N+]=[N-],-0.405
14,C[C@H]1C2[C@H](Cc3ccccc3)NC(=O)[C@]23C(=O)N[C@@H](Cc2ccccc2)C(=O)N2CCC[C@H]2C(=O)NC/C=C/CC/C=C/C3[C@@H]2O[C@]12C (stereo not given in full),0.975
15,C=CCN1C(=O)[C@]2(O[C@H](CCO)[C@@H]([Si](C)(C)c3ccc(OC)cc3)[C@@H]2C)c2cc(N3C(=O)c4ccccc4Oc4ccccc43)ccc21,0.804
16,CO[C@H]1O[C@H](CO)[C@@H](OC(=O)Nc2ccccc2)[C@@H]2OC(=O)[C@@H](Cc3ccccc3)C/C=C/C[C@H](Cc3ccccc3)C(=O)O[C@@H]12,0.591
17,COC(=O)[C@@]1(Cc2ccc(OC)cc2)[C@H]2c3cc(C(=O)N(C)C)n(Cc4c(CO)[nH]cc(C)c4=O)c3C[C@H]2CN1C(=O)c1ccccc1,-0.532
18,COc1cccc(C)c1NC(=O)O[C@H]1[C@H](OC(=O)Nc2ccccc2-c2ccccc2)[C@@H](OC(=O)Nc2ccccc2-c2ccccc2)[C@@H](OC)O[C@@H]1CO,0.457

row,Compound,composite z-score
1,CCCNC(=O)[C@@]1(Sc2ccc(C)cc2)CC(=O)N(Cc2cc(C(F)(F)F)cc(C(F)(F)F)c2)[C@@H]1c1ccc(CO)cc1,-0.0508
2,COC(=O)[C@@]1(Cc2ccc(F)cc2)[C@H]2c3cc(C(=O)N(C)C)n(Cc4ccc(C(F)(F)F)nc4)c3C[C@H]2CN1C(=O)c1ccccc1,0.521
3,COC(=O)[C@@]1(Cc2ccccc2)[C@H]2c3cc(C(=O)N(C)C)n(Cc4ccc(Cl)c(C(F)(F)F)c4)c3C[C@H]2CN1C(=O)c1ccccc1,1.31
4,CN1C(=O)C2C=CC(C(O)c3ccc(I)cc3)N(N(c3ccccc3)c3ccccc3)C2C1=O (stereo not given),-0.416
5,Cc1ccc(S[C@]2(C(=O)NCc3ccccc3)CC(=O)N(Cc3ccccc3C(F)(F)F)[C@@H]2c2ccc(CO)cc2I)cc1,-0.26
6,COCCCNC(=O)[C@@]1(CCC(=O)OC(C)(C)C)N=C(c2ccc(OCCCO)cc2)O[C@H]1c1ccccc1,-0.119
7,C=C(COC)/C(=C/C[C@@H](OC(C)=O)c1cccc(OCCO)c1)c1cnc2ccccc2c1,1.83
8,COC(=O)[C@@]1(Cc2ccc(F)cc2)[C@H]2c3cc(C(=O)N4CCCC4)n(Cc4ccc(OC(F)(F)F)cc4)c3C[C@H]2CN1C(=O)c1ccccc1,-1.02
9,O=C1OCCC/C=C\[C@H]2OC34C=CCN(Cc5ccccc5)C(=O)[C@H]3N(CCO)C(=O)[C@@H]4C12 (stereo not given in full),1.87
10,COC(=O)[C@H](Cc1ccccc1)N1CC(C)(OC)O[C@@H](Cc2ccccc2)[C@H]1/C=C/C1CC1 (stereo not given in full),0.0034
11,COc1c(C)cc(-c2cc3c(c(CCc4ccccc4)n2)[Si](C(C)C)(C(C)C)O[C@H]3c2ccccc2)cc1C,-0.11
12,[N-]=[N+]=Nc1ccccc1C[C@@]1(C(=O)NCc2ccccc2)N=C(c2ccc(OCCCO)cc2)O[C@@H]1c1ccccc1,0.242
13,C=C(CCCC)/C(=C/C[C@@H](OC(C)=O)c1ccc(OCCO)cc1)c1cc(C(=O)OC)ccc1OC,1.04
14,C=CCNC(=O)[C@H]1[C@@H]2C(=O)O[C@@H](c3ccccc3)[C@@H](c3ccccc3)N2[C@@H](c2ccc(OCCO)cc2)[C@]12C(=O)Nc1ccc(C#Cc3ccc(OC)cc3)cc12,0.974
15,CC(C)N1C(=O)[C@@]2(Cc3ccccc31)c1ccccc1C(=O)N(Cc1ccccc1C(F)(F)F)[C@H]2c1ccc(CO)cc1,0.376
16,COC(=O)c1ccc(OC)c(/C=C\CC(OC(=O)c2ccncc2)c2ccccc2)c1 (stereo not given),1.14
17,O=C(NC1CC1)[C@@H]1c2ccccc2C(=O)N(C2CCCCC2)[C@H]1c1ccc(CO)cc1,-0.118

# Reference: PubChem BioAssay
